{"source": "paper PMC11024108", "key": {"Cell adhesion molecule 3": {"target": "Cell adhesion molecule 3 (UniProt Q99N28)", "assay": "cross-link between two proteins; cross-linking mass spectrometry"}, "[1]": {"target": "Cell cycle control protein 50A (UniProt Q8VEK0)", "assay": "cross-link between two proteins; cross-linking mass spectrometry"}, "Clathrin heavy chain 1": {"target": "Clathrin heavy chain 1 (UniProt Q68FD5)", "assay": "cross-link between two proteins; cross-linking mass spectrometry"}, "Clathrin light chain B": {"target": "Clathrin light chain B (UniProt Q6IRU5)", "assay": "cross-link between two proteins; cross-linking mass spectrometry"}, "Cofilin-1": {"target": "Cofilin-1 (UniProt P23528)", "assay": "cross-link between two proteins; cross-linking mass spectrometry"}, "[2]": {"target": "Complement C1q subcomponent subunit C (UniProt Q02105)", "assay": "cross-link between two proteins; cross-linking mass spectrometry"}, "Cytochrome c": {"target": "Cytochrome c (UniProt P99999)", "assay": "cross-link between two proteins; cross-linking mass spectrometry"}, "[3]": {"target": "Cytochrome c oxidase assembly factor 3 homolog, mitochondrial (UniProt Q9Y2R0)", "sequence (Q9Y2R0 whole entry)": "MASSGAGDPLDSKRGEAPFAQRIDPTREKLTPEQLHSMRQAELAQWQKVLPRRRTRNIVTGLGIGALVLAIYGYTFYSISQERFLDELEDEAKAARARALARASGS", "assay": "cross-link between two proteins; cross-linking mass spectrometry"}, "[4]": {"target": "Cytoplasmic FMR1-interacting protein 2 (UniProt Q5SQX6)", "assay": "cross-link between two proteins; cross-linking mass spectrometry"}, "[5]": {"target": "Cytoplasmic dynein 1 heavy chain 1 (UniProt Q9JHU4)", "assay": "cross-link between two proteins; cross-linking mass spectrometry"}, "[6]": {"target": "Delta-1-pyrroline-5-carboxylate synthase (UniProt P54886)", "assay": "cross-link between two proteins; cross-linking mass spectrometry"}, "Prohibitin-2": {"target": "Prohibitin-2 (UniProt Q99623)", "assay": "cross-link between two proteins; cross-linking mass spectrometry"}, "[7]": {"target": "Scaffold attachment factor B1 (UniProt Q15424)", "assay": "cross-link between two proteins; cross-linking mass spectrometry"}, "[8]": {"target": "Trifunctional enzyme subunit alpha, mitochondrial (UniProt P40939)", "sequence (P40939 whole entry)": "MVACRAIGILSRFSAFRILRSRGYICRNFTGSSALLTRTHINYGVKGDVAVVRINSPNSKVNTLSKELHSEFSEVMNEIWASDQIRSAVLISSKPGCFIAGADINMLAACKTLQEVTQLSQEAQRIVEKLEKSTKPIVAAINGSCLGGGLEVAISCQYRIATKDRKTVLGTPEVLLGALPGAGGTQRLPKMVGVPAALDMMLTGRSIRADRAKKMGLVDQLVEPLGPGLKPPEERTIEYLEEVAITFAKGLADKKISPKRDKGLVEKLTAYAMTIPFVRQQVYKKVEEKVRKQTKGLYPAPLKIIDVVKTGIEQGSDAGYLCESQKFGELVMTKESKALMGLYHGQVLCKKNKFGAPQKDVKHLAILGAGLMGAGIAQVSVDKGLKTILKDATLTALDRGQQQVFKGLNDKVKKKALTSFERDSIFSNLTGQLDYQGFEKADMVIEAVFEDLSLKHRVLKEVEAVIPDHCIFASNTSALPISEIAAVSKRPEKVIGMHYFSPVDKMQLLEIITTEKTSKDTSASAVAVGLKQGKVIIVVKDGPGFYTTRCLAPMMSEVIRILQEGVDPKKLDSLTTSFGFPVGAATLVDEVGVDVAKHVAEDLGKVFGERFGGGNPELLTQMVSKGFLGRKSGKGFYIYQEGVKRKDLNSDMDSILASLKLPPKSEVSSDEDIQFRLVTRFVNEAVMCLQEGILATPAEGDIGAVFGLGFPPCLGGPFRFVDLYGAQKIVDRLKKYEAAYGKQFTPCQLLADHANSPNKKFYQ", "assay": "cross-link between two proteins; cross-linking mass spectrometry"}, "[9]": {"target": "Dihydrolipoyl dehydrogenase, mitochondrial (UniProt P09622)", "assay": "cross-link between two proteins; cross-linking mass spectrometry"}, "[10]": {"target": "Malate dehydrogenase, mitochondrial (UniProt P40926)", "assay": "cross-link between two proteins; cross-linking mass spectrometry"}, "[11]": {"target": "Disintegrin and metalloproteinase domain-containing protein 22 (UniProt Q9R1V6)", "sequence (Q9R1V6 whole entry, the tested form may be a part)": "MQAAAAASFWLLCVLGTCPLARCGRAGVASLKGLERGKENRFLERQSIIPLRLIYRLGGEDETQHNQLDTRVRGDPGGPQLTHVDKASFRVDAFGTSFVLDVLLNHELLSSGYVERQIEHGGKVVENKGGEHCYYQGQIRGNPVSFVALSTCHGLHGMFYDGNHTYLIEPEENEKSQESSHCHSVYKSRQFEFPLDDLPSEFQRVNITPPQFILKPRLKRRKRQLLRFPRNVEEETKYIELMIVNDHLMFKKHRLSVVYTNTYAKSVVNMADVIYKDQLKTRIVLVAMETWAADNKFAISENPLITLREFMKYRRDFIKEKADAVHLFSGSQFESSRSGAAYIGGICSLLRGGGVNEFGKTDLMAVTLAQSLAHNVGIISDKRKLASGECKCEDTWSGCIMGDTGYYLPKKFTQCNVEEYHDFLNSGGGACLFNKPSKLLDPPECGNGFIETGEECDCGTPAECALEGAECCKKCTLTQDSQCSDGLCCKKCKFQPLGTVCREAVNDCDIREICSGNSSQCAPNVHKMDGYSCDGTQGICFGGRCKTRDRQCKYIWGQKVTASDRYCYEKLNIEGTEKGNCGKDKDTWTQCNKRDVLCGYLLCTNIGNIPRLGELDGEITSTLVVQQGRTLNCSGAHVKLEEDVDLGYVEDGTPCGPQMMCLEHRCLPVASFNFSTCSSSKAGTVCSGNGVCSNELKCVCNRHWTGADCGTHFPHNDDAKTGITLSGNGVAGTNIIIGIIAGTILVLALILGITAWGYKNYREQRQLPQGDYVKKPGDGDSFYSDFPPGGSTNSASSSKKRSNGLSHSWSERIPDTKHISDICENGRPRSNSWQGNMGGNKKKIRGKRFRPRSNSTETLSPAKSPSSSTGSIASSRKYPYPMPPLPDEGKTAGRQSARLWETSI", "assay": "cross-link between two proteins; cross-linking mass spectrometry"}, "[12]": {"target": "Disintegrin and metalloproteinase domain-containing protein 23 (UniProt Q9R1V7)", "assay": "cross-link between two proteins; cross-linking mass spectrometry"}, "[13]": {"target": "DnaJ homolog subfamily A member 1 (UniProt P63037)", "assay": "cross-link between two proteins; cross-linking mass spectrometry"}, "[14]": {"target": "Vesicle-associated membrane protein 1 (UniProt Q62442)", "assay": "cross-link between two proteins; cross-linking mass spectrometry"}, "[15]": {"target": "DnaJ homolog subfamily C member 5 (UniProt Q9H3Z4)", "sequence (Q9H3Z4 whole entry)": "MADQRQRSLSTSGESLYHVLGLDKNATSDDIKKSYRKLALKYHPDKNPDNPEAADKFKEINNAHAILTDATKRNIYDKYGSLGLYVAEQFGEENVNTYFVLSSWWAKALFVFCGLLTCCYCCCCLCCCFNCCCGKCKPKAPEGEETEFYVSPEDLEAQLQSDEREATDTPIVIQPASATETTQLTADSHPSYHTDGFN", "assay": "cross-link between two proteins; cross-linking mass spectrometry"}, "[16]": {"target": "Dolichyl-diphosphooligosaccharide--protein glycosyltransferase subunit 1 (UniProt P04843)", "assay": "cross-link between two proteins; cross-linking mass spectrometry"}, "[17]": {"target": "Vesicle-associated membrane protein-associated protein A (UniProt Q9P0L0)", "sequence (Q9P0L0 whole entry)": "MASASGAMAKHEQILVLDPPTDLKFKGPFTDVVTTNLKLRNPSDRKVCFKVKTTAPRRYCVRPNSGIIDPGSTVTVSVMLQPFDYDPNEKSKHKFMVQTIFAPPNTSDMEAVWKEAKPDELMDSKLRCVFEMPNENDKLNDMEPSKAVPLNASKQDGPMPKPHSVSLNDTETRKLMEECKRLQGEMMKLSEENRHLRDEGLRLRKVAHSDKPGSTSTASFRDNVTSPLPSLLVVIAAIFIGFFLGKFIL", "assay": "cross-link between two proteins; cross-linking mass spectrometry"}, "Dynactin subunit 2": {"target": "Dynactin subunit 2 (UniProt Q99KJ8)", "sequence (Q99KJ8 whole entry)": "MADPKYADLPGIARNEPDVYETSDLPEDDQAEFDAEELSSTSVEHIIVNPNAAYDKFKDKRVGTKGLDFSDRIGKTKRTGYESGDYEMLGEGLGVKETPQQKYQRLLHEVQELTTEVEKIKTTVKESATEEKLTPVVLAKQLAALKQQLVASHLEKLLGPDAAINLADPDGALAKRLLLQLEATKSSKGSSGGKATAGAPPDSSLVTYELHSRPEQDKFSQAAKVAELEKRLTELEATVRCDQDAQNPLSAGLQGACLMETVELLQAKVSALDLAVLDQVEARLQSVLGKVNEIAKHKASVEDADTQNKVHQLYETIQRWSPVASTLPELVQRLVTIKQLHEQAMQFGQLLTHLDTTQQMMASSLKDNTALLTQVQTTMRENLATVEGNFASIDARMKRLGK", "assay": "cross-link between two proteins; cross-linking mass spectrometry"}, "Dynactin subunit 3": {"target": "Dynactin subunit 3 (UniProt Q9Z0Y1)", "assay": "cross-link between two proteins; cross-linking mass spectrometry"}, "Dynamin-3": {"target": "Dynamin-3 (UniProt Q8BZ98)", "assay": "cross-link between two proteins; cross-linking mass spectrometry"}, "[18]": {"target": "Dynein light chain 2, cytoplasmic (UniProt Q9D0M5)", "assay": "cross-link between two proteins; cross-linking mass spectrometry"}, "Protein piccolo": {"target": "Protein piccolo (UniProt Q9QYX7)", "assay": "cross-link between two proteins; cross-linking mass spectrometry"}, "[19]": {"target": "EH domain-containing protein 1 (UniProt Q9WVK4)", "sequence (Q9WVK4 whole entry, the tested form may be a part)": "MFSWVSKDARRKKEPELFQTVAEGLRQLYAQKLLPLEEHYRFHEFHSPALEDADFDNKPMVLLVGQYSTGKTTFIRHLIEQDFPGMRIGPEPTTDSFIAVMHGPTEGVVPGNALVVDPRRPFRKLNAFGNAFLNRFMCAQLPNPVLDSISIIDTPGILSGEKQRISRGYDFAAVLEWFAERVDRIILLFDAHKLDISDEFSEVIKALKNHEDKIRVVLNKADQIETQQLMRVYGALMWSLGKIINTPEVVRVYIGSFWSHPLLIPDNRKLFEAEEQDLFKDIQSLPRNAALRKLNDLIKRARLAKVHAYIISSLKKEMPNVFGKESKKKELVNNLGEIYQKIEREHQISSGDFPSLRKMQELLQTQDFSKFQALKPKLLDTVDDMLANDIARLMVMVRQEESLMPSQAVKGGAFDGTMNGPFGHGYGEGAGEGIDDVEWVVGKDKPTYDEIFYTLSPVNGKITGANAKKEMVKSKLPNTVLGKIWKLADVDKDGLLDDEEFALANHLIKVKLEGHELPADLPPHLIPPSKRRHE", "assay": "cross-link between two proteins; cross-linking mass spectrometry"}, "[20]": {"target": "ER membrane protein complex subunit 2 (UniProt Q9CRD2)", "assay": "cross-link between two proteins; cross-linking mass spectrometry"}, "ERO1-like protein alpha": {"target": "ERO1-like protein alpha (UniProt Q96HE7)", "assay": "cross-link between two proteins; cross-linking mass spectrometry"}, "[21]": {"target": "Elongation factor 1-alpha 2 (UniProt P62631)", "assay": "cross-link between two proteins; cross-linking mass spectrometry"}, "[22]": {"target": "Epidermal growth factor receptor substrate 15-like 1 (UniProt Q9UBC2)", "assay": "cross-link between two proteins; cross-linking mass spectrometry"}, "Erlin-1": {"target": "Erlin-1 (UniProt Q91X78)", "assay": "cross-link between two proteins; cross-linking mass spectrometry"}, "[23]": {"target": "Eukaryotic translation initiation factor 2 subunit 3, X-linked (UniProt Q9Z0N1)", "sequence (Q9Z0N1 whole entry)": "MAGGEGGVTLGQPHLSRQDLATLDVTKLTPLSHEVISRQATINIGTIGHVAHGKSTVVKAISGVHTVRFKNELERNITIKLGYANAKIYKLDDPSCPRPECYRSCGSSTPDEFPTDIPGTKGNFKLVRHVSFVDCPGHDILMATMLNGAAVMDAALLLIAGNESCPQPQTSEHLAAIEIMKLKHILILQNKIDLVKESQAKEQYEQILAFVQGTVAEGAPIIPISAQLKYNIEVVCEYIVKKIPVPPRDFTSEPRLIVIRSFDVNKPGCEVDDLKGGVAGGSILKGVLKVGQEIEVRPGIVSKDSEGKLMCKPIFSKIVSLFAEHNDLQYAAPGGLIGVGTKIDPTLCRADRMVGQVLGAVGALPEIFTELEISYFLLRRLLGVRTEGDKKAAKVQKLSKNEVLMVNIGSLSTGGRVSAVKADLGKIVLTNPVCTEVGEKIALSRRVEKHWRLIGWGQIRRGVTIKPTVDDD", "assay": "cross-link between two proteins; cross-linking mass spectrometry"}, "[24]": {"target": "Eukaryotic translation initiation factor 3 subunit B (UniProt Q8JZQ9)", "assay": "cross-link between two proteins; cross-linking mass spectrometry"}, "Flotillin-1": {"target": "Flotillin-1 (UniProt O75955)", "sequence (O75955 whole entry)": "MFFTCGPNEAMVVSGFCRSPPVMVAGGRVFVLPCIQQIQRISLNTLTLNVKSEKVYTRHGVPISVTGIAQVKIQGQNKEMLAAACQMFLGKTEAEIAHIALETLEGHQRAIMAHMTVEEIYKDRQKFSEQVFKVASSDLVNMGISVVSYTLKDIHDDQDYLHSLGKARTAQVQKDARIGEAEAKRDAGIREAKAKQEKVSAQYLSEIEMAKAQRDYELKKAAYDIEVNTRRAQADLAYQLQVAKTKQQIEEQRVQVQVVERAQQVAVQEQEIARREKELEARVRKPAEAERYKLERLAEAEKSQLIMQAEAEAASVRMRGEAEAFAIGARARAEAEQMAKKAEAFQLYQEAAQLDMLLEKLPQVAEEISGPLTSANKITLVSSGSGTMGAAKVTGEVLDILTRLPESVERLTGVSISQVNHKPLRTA", "assay": "cross-link between two proteins; cross-linking mass spectrometry"}, "Flotillin-2": {"target": "Flotillin-2 (UniProt Q60634)", "assay": "cross-link between two proteins; cross-linking mass spectrometry"}, "[25]": {"target": "Fragile X messenger ribonucleoprotein 1 (UniProt Q06787)", "assay": "cross-link between two proteins; cross-linking mass spectrometry"}, "[26]": {"target": "10 kDa heat shock protein, mitochondrial (UniProt P61604)", "sequence (P61604 whole entry)": "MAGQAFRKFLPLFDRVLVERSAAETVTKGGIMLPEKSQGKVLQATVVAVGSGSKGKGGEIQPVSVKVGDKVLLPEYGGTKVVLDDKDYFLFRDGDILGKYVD", "assay": "cross-linking mass spectrometry"}, "[27]": {"target": "Heat shock cognate 71 kDa protein (UniProt P11142)", "assay": "cross-linking mass spectrometry"}, "[28]": {"target": "Heat shock 70 kDa protein 1B (UniProt P0DMV9)", "assay": "cross-link between two proteins; cross-linking mass spectrometry"}, "Syntaxin-8": {"target": "Syntaxin-8 (UniProt Q9UNK0)", "assay": "cross-linking mass spectrometry"}, "[29]": {"target": "Gamma-soluble NSF attachment protein (UniProt Q99747)", "sequence (Q99747 whole entry)": "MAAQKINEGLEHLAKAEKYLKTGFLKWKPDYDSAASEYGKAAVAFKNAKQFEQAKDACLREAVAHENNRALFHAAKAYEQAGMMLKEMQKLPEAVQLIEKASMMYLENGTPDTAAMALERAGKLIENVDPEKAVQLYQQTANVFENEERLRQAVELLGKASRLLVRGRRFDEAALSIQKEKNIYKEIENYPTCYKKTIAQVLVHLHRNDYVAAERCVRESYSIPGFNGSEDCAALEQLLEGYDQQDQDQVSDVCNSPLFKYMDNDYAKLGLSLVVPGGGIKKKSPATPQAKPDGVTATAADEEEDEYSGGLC", "assay": "cross-link between two proteins; cross-linking mass spectrometry"}, "[30]": {"target": "Fructose-bisphosphate aldolase A (UniProt P05064)", "sequence (P05064 whole entry)": "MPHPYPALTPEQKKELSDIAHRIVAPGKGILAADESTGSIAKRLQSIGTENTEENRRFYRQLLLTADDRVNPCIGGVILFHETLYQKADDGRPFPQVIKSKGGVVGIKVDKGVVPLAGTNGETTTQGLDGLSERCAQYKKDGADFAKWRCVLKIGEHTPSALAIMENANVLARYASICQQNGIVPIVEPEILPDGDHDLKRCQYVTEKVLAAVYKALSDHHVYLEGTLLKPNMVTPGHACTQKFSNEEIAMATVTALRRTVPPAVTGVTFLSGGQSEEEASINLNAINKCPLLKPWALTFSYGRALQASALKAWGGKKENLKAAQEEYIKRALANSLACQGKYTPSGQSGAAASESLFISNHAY", "assay": "cross-link between two proteins; cross-linking mass spectrometry"}, "[31]": {"target": "Gamma-aminobutyric acid receptor subunit beta-1 (UniProt P50571)", "assay": "cross-link between two proteins; cross-linking mass spectrometry"}}}
{"substance": "Cell adhesion molecule 2, Q8BLQ9", "values": [{"measurement": "listed as a hit", "setting": "Cell adhesion molecule 3", "result": "yes"}]}
{"substance": "Phospholipid-transporting ATPase IA, P70704", "values": [{"measurement": "listed as a hit", "setting": "[1]", "result": "yes"}]}
{"substance": "Clathrin light chain A, O08585", "values": [{"measurement": "listed as a hit", "setting": "Clathrin heavy chain 1", "result": "yes"}]}
{"substance": "Clathrin heavy chain 1, Q68FD5", "values": [{"measurement": "listed as a hit", "setting": "Clathrin light chain B", "result": "yes"}]}
{"substance": "WD repeat-containing protein 1, O75083", "values": [{"measurement": "listed as a hit", "setting": "Cofilin-1", "result": "yes"}]}
{"substance": "Complement C1q subcomponent subunit A, P98086", "values": [{"measurement": "listed as a hit", "setting": "[2]", "result": "yes"}]}
{"substance": "Holocytochrome c-type synthase, P53701", "values": [{"measurement": "listed as a hit", "setting": "Cytochrome c", "result": "yes"}]}
{"substance": "COX assembly mitochondrial protein homolog, Q7Z7K0", "values": [{"measurement": "listed as a hit", "setting": "[3]", "result": "yes"}]}
{"substance": "Nck-associated protein 1, P28660", "values": [{"measurement": "listed as a hit", "setting": "[4]", "result": "yes"}]}
{"substance": "Cytoplasmic dynein 1 light intermediate chain 2, Q6PDL0", "values": [{"measurement": "listed as a hit", "setting": "[5]", "result": "yes"}]}
{"substance": "Cytoplasmic dynein 1 light intermediate chain 1, Q8R1Q8", "values": [{"measurement": "listed as a hit", "setting": "[5]", "result": "yes"}]}
{"substance": "60 kDa heat shock protein, mitochondrial, P10809", "values": [{"measurement": "listed as a hit", "setting": "[6]", "result": "yes"}, {"measurement": "listed as a hit", "setting": "Prohibitin-2", "result": "yes"}, {"measurement": "listed as a hit", "setting": "[7]", "result": "yes"}, {"measurement": "listed as a hit", "setting": "[8]", "result": "yes"}]}
{"substance": "Glutamate dehydrogenase 1, mitochondrial, P00367", "values": [{"measurement": "listed as a hit", "setting": "[9]", "result": "yes"}, {"measurement": "listed as a hit", "setting": "[10]", "result": "yes"}]}
{"substance": "Leucine-rich glioma-inactivated protein 1, Q9JIA1", "values": [{"measurement": "listed as a hit", "setting": "[11]", "result": "yes"}, {"measurement": "listed as a hit", "setting": "[12]", "result": "yes"}]}
{"substance": "Contactin-2, Q61330", "values": [{"measurement": "listed as a hit", "setting": "[11]", "result": "yes"}]}
{"substance": "DnaJ homolog subfamily C member 5, P60904", "values": [{"measurement": "listed as a hit", "setting": "[13]", "result": "yes"}, {"measurement": "listed as a hit", "setting": "[14]", "result": "yes"}]}
{"substance": "DnaJ homolog subfamily A member 1, P31689", "values": [{"measurement": "listed as a hit", "setting": "[15]", "result": "yes"}]}
{"substance": "Membrane-associated progesterone receptor component 2, O15173", "values": [{"measurement": "listed as a hit", "setting": "[16]", "result": "yes"}, {"measurement": "listed as a hit", "setting": "[17]", "result": "yes"}]}
{"substance": "Beta-centractin, Q8R5C5", "values": [{"measurement": "listed as a hit", "setting": "Dynactin subunit 2", "result": "yes"}]}
{"substance": "Dynactin subunit 1, O08788", "values": [{"measurement": "listed as a hit", "setting": "Dynactin subunit 2", "result": "yes"}]}
{"substance": "Dynactin subunit 2, Q99KJ8", "values": [{"measurement": "listed as a hit", "setting": "Dynactin subunit 3", "result": "yes"}]}
{"substance": "Dynamin-1, P39053", "values": [{"measurement": "listed as a hit", "setting": "Dynamin-3", "result": "yes"}]}
{"substance": "Protein bassoon, O88737", "values": [{"measurement": "listed as a hit", "setting": "[18]", "result": "yes"}, {"measurement": "listed as a hit", "setting": "Protein piccolo", "result": "yes"}]}
{"substance": "EH domain-containing protein 3, Q9QXY6", "values": [{"measurement": "listed as a hit", "setting": "[19]", "result": "yes"}]}
{"substance": "ER membrane protein complex subunit 8, O70378", "values": [{"measurement": "listed as a hit", "setting": "[20]", "result": "yes"}]}
{"substance": "Thioredoxin domain-containing protein 5, Q8NBS9", "values": [{"measurement": "listed as a hit", "setting": "ERO1-like protein alpha", "result": "yes"}]}
{"substance": "Elongation factor 1-alpha 1, P10126", "values": [{"measurement": "listed as a hit", "setting": "[21]", "result": "yes"}]}
{"substance": "Intersectin-2, Q9NZM3", "values": [{"measurement": "listed as a hit", "setting": "[22]", "result": "yes"}]}
{"substance": "Erlin-2, Q8BFZ9", "values": [{"measurement": "listed as a hit", "setting": "Erlin-1", "result": "yes"}]}
{"substance": "Eukaryotic translation initiation factor 2 subunit 1, Q6ZWX6", "values": [{"measurement": "listed as a hit", "setting": "[23]", "result": "yes"}]}
{"substance": "Eukaryotic translation initiation factor 3 subunit A, P23116", "values": [{"measurement": "listed as a hit", "setting": "[24]", "result": "yes"}]}
{"substance": "Syntaxin-7, O15400", "values": [{"measurement": "listed as a hit", "setting": "Flotillin-1", "result": "yes"}]}
{"substance": "Flotillin-1, O08917", "values": [{"measurement": "listed as a hit", "setting": "Flotillin-2", "result": "yes"}]}
{"substance": "RNA-binding protein FXR1, P51114", "values": [{"measurement": "listed as a hit", "setting": "[25]", "result": "yes"}]}
{"substance": "Peptidyl-prolyl cis-trans isomerase F, mitochondrial, P30405", "values": [{"measurement": "listed as a hit", "setting": "[26]", "result": "yes"}]}
{"substance": "BAG family molecular chaperone regulator 2, O95816", "values": [{"measurement": "listed as a hit", "setting": "[27]", "result": "yes"}, {"measurement": "listed as a hit", "setting": "[28]", "result": "yes"}]}
{"substance": "Alpha-soluble NSF attachment protein, P54920", "values": [{"measurement": "listed as a hit", "setting": "Syntaxin-8", "result": "yes"}, {"measurement": "listed as a hit", "setting": "[29]", "result": "yes"}]}
{"substance": "Fructose-bisphosphate aldolase C, P05063", "values": [{"measurement": "listed as a hit", "setting": "[30]", "result": "yes"}]}
{"substance": "Gamma-aminobutyric acid receptor subunit gamma-2, P22723", "values": [{"measurement": "listed as a hit", "setting": "[31]", "result": "yes"}]}
